Screening data: PubChem BioAssay, National Center for Advancing Translational Sciences (NCATS)
An excerpt weighted towards active compounds, which were near 3% of everything screened.
VDR inhibitor: vitamin D3 receptor (human) inhibition; VDR-SRC2-3 peptide fluorescence polarization, 2 h; Potency, µM, for the others: max response, negative = inhibition, actives largely listed as inhibitors; hit rate 0.93% among 400,000; note: % is set by controls: 0 for no effect and ±100 for the full control effect
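The screen uses fluorescence polarization to detect compounds that interfere with recruitment of the SRC2-3 coactivator peptide to VDR; plates are read after 2 h at room temperature.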
PTAP TSG101 blk: blocks PTAP/TSG101 interaction to inhibit HIV-1 budding | Q99816 | Fluorescence polarization, FITC-PTAP peptide / Tsg101 binding | Potency, µM (titrated, usually from 115 µM), for inactives: at the top dose activity change, negative = inhibition, most hits filed as inhibitors | 340,000 tested, under 10 active | AID 493005; active = well fitted inhibition curve with a large enough effect in the main read-out, with a control signal flat, not every such curve was filed as active; inconclusive = small, poorly fitted or top-dose-only effect, or effect the other way, or a change in a side signal; inactive = no such curve, though single readings can be large or run the other way; note: % of control where 0% means no effect
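Compounds were pin-transferred onto Tsg101 binding domain (10 uM final) in HEPES pH 7.5 buffer, then FITC-PTAP peptide was added at 50 nM final. After 20 min at RT, polarization reported peptide displacement across a qHTS concentration series.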
GCN5L2 inh: GCN5L2 (KAT2A) acetyltransferase inhibition. Potency, µM (highest dose often 58.9 µM), for inactives: at the highest dose activity change, negative = inhibition, actives largely listed as inhibitors. GCN5L2 HAT assay, ThioGlo1 CoA-SH fluorescence. hit rate 0.21% among 390,000. AID 504327; note: % is set by controls: 0 for no effect and ±100 for the full control effect
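Compounds, pin-transferred from DMSO stocks, meet 20nM GCN5L2 for 15 min before the reaction begins with H3(1-25) peptide (75uM) and acetyl-CoA (70uM). Thiol-reactive ThioGlo1 reports CoA release over 20 min at room temperature.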
USP1-UAF1 inh: USP1/UAF1 (human) deubiquitinase inhibition; recombinant USP1/UAF1, Ub-Rhodamine cleavage fluorescence; AID 743255; Potency, µM (highest dose often 57.1 µM), for the others: at the highest dose activity change, negative = inhibition, actives largely listed as inhibitors; hit rate 0.23% among 390,000; O94782; note: % is set by controls: 0 for no effect and ±100 for the full control effect; nearly all actives have a fitted effect of over 60% in size
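Step one: compound is pinned into 1nM USP1/UAF1 in HEPES pH 7.8 buffer with TCEP. Step two: 15 min room-temperature incubation. Step three: Ub-Rho (150nM final) starts cleavage, tracked by fluorescence over six one-minute reads.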
PLK1 PBD block: PLK1 (human) polo-box domain binding inhibition; Potency, µM, for inactives: max response, negative = inhibition, hits mostly inhibitors; P53350; hit rate 2.8% among 360,000; Plk1 PBD binding of FITC phosphopeptide, fluorescence polarization; note: series mostly up to about 57 µM; % is set by controls: 0 for no effect and ±100 for the full control effect; nearly all actives have a fitted effect of over 65% in size
VDR inh confirm: inhibits human vitamin D receptor, primary hit validation | shares compounds with VDR inhibitor | VDR-coactivator inhibition assay, qHTS confirmation | Potency, µM, usual class: inhibitors | hit rate 89% among 840 | AID 602199
VDR FP fluor: VDR (human) coactivator binding inhibition, fluorescein polarization; shares compounds with VDR inhibitor; VDR-coactivator binding, fluorescein fluorescence polarization; AID 602200; hit rate 48% among 840; Potency, µM (highest dose often 57.1 µM), without a hit: at the highest dose activity change, negative = inhibition, actives largely listed as inhibitors
VDR bla: confirmation of human vitamin D receptor inhibitors in reporter cells. shares compounds with VDR inhibitor. VDR beta-lactamase reporter cells, FRET ratio; cells co-treated with VDR agonist LG190178. Potency, µM (top dose mostly 46.1 µM), without a hit: top-dose activity change, negative = inhibition, actives largely listed as inhibitors. hit rate 23% among 840. AID 602202; note: % is set by controls: 0 for no effect and ±100 for the full control effect
VDR viability: cell toxicity, VDR inhibitor hit counter-screen; shares compounds with VDR inhibitor; cytotoxicity counter-screen, cell viability, qHTS; Potency, µM (series often up to 48.3 µM), inactives show at the highest dose activity change, negative = cytotoxicity, most hits filed as cytotoxic; AID 602204; hit rate 18% among 840;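 note: plate controls were DMSO for no effect and high-concentration cycloheximide for full effect; nearly all actives have a fitted effect of over 75% in size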
* marks the source's active call; other numbers are inactive results. Unless noted, calls come from the whole dose curve; as a rule, active = well fitted curve in the direction sought with a large enough effect; inconclusive = small, poorly fitted or top-dose-only effect, or another doubt; inactive = no such curve, though single readings can be large; an effect the other way counts as inactive or inconclusive. Potency is the fitted concentration of half-maximal effect.

c1ccc(CCc2nn3c(Cn4cnc5ccccc54)nnc3s2)cc1 was read as VDR inhibitor inconclusive, PTAP TSG101 blk -3%, GCN5L2 inh -11%, USP1-UAF1 inh -15%, PLK1 PBD block 6.7µM*, VDR inh confirm 22*, VDR FP fluor 20µM*, VDR bla -3% and VDR viability -9%.
Screening CCC(=O)OCCNc1cc(Sc2nccn2C)c2nonc2c1[N+](=O)[O-] returned VDR inhibitor 32µM*, PTAP TSG101 blk -2%, GCN5L2 inh 28%, USP1-UAF1 inh -14%, PLK1 PBD block 2.1µM*, VDR inh confirm 21*, VDR FP fluor inconclusive, VDR bla inconclusive and VDR viability 15µM*.
CCCC(=O)NCC1(N(C)C)CCCCC1 was read as VDR inhibitor 16%, GCN5L2 inh -8% and USP1-UAF1 inh inconclusive.
Screening c1ccc(-c2nnc3sc(-c4csc5c4CCCC5)nn23)cc1 returned VDR inhibitor inconclusive, PTAP TSG101 blk 0%, GCN5L2 inh inconclusive, USP1-UAF1 inh inconclusive, PLK1 PBD block 11µM*, VDR inh confirm 14*, VDR FP fluor 10µM*, VDR bla inconclusive and VDR viability inconclusive.
Screening N#CC1=C(Nc2ccccc2Cl)SC(c2ccccc2O)NC1=O (stereo unspecified) returned VDR inhibitor 20µM*, PTAP TSG101 blk 0%, GCN5L2 inh -12%, USP1-UAF1 inh -23%, PLK1 PBD block inconclusive, VDR inh confirm 3.8*, VDR FP fluor inconclusive, VDR bla 14% and VDR viability 13%.
Screening O=c1[nH]c(CN2CCN(c3ccc([N+](=O)[O-])cc3)CC2)nc2ccsc12 returned VDR inhibitor -1%, PTAP TSG101 blk -2%, GCN5L2 inh -12%, USP1-UAF1 inh 1% and PLK1 PBD block -11%.
For COc1ccc(NC(=O)Cn2c(C)cc3ccccc3c2=O)c(OC)c1 the results were VDR inhibitor -4%, GCN5L2 inh -1% and USP1-UAF1 inh -11%.
For CC(=O)c1cccc(NC(=O)C(CC(C)C)NS(=O)(=O)c2ccc3c(c2)CCN3C(C)=O)c1 (stereo unspecified) the results were VDR inhibitor 4%, GCN5L2 inh 1% and USP1-UAF1 inh inconclusive.
O=C(NC1CCCC1)c1ccc2nc(-c3ccco3)c(-c3ccco3)nc2c1 was read as VDR inhibitor inconclusive, PTAP TSG101 blk -4%, GCN5L2 inh -20%, USP1-UAF1 inh -15%, PLK1 PBD block 8.4µM*, VDR inh confirm 10*, VDR FP fluor 3.2µM*, VDR bla -1% and VDR viability 12%.
For O=C(/C=C/c1ccc(Cl)cc1)c1cccnc1 the results were VDR inhibitor 25µM*, PTAP TSG101 blk 0%, GCN5L2 inh -4%, USP1-UAF1 inh -16%, PLK1 PBD block inconclusive, VDR inh confirm 6*, VDR FP fluor 5.6µM*, VDR bla 23% and VDR viability 7%.
For CCOC(=O)COc1ccc(Br)cc1/C=C\c1[nH]c(=O)[nH]c(=O)c1[N+](=O)[O-] the results were VDR inhibitor 22µM*, PTAP TSG101 blk -2%, GCN5L2 inh -4%, USP1-UAF1 inh -24%, PLK1 PBD block -20%, VDR inh confirm 4.2*, VDR FP fluor 3.2µM*, VDR bla inconclusive and VDR viability inconclusive.
`O=[N+]([O-])c1ccc2c(c1)S(=O)(=O)C=C2` gave VDR inhibitor 13µM*, GCN5L2 inh inconclusive, VDR inh confirm 22*, VDR FP fluor inconclusive, VDR bla 3.7µM* and VDR viability 6µM*.
`CCN(CC)c1ccc(NC(=O)COCc2cc(-c3ccc4c(c3)OCO4)on2)c(C)c1` gave VDR inhibitor -3%, GCN5L2 inh -3% and USP1-UAF1 inh -19%.
`CCOC(=O)C(C)CC(C)C(=O)N1CCOCCOCCN(C(=O)C(C)CC(C)C(=O)OCC)CCOCC1` (stereo unspecified) gave VDR inhibitor -7%, PTAP TSG101 blk -1%, GCN5L2 inh 22%, USP1-UAF1 inh -2% and PLK1 PBD block -12%.
O=C(OCC(=O)N1CCN(c2ccccc2)CC1)c1cccc([N+](=O)[O-])c1 was read as VDR inhibitor -4%, PTAP TSG101 blk -1%, GCN5L2 inh 0%, USP1-UAF1 inh -20% and PLK1 PBD block -7%.
Screening CCN(CC)S(=O)(=O)c1ccc(O)c(NS(=O)(=O)c2ccccc2F)c1 returned VDR inhibitor 79µM*, PTAP TSG101 blk -3%, GCN5L2 inh -8%, USP1-UAF1 inh -12%, PLK1 PBD block 24µM*, VDR inh confirm 17*, VDR FP fluor -20%, VDR bla 2% and VDR viability 11%.
Screening COc1ccc(C(=O)CC(=O)c2ccccc2)cc1 returned VDR inhibitor 15%, PTAP TSG101 blk 0%, USP1-UAF1 inh -10% and PLK1 PBD block -7%.
For CCN(CC)c1ccc(/C=C/C(=O)c2cccnc2)cc1 the results were VDR inhibitor 12%, PTAP TSG101 blk -9%, GCN5L2 inh -10%, USP1-UAF1 inh -3% and PLK1 PBD block -12%.
Cc1ccc(C2NC(=S)N3C(c4ccc(C)cc4)NC(=S)N23)cc1 (stereo unspecified) was read as USP1-UAF1 inh -11% and PLK1 PBD block 2%.
`C=CCn1c(O)c(C2=c3ccccc3=NC2=O)c2ccccc21` gave VDR inhibitor 20µM*, PTAP TSG101 blk -5%, GCN5L2 inh -6%, USP1-UAF1 inh -21%, PLK1 PBD block 17µM*, VDR inh confirm 17*, VDR FP fluor inconclusive, VDR bla inconclusive and VDR viability inconclusive.
COc1cc(/C=C2/C(=O)ON=C2C)cc(Cl)c1O was read as VDR inhibitor 89µM*, PTAP TSG101 blk 44%, GCN5L2 inh -4%, USP1-UAF1 inh -23%, PLK1 PBD block 15%, VDR inh confirm 27*, VDR FP fluor 222%, VDR bla 21% and VDR viability 4%.
